Screens from PubChem.
Shown are actives, neighbours in structure and some others; about 3.7% of the full set was active somewhere.
Bead autofluor: compound fluorescence in toxin protease inhibitor counterscreen; 360,000 compounds, 3.1% hits; fluorescence intensity (concentration not given with the values); compound autofluorescence counterscreen, microsphere flow cytometry; stronger effect = higher value; in the data active = fluorescence intensity above about 16000; inconclusive = no clear call, values can overlap the other calls
BoNT-A LC inh2: BoNT/A light chain protease inhibitors, primary screen, biochemical, flow cytometry, MLPCN library | Botulinum neurotoxin type A light chain protease (Clostridium botulinum A str. ATCC 3502) | multiplex microsphere protease substrate cleavage | inhibition, % at 10 µM | 360,000 compounds, 0.17% hits
BoNT F protease: BoNT/F light chain protease inhibitors, primary screen, biochemical, flow cytometry, MLPCN library; inhibition, % at 10 µM; 360,000 compounds, 0.22% hits; Botulinum neurotoxin type F light chain protease (Clostridium botulinum); Multiplex microsphere protease cleavage assay; in the data active = inhibition above about 35%, passing the limit was not always enough; inconclusive = no clear call, values can overlap the other calls
Anthrax LF prot: Bacillus anthracis LF protease inhibitors, primary screen, biochemical, multiplex microsphere, MLPCN library; 360,000 compounds, 0.12% hits; inhibition, % at 10 µM; Lethal factor (Bacillus anthracis), P15917; multiplex microsphere protease cleavage assay
MazF activator: activators of E. coli MazEF toxin-antitoxin RNase, primary screen, biochemical, fluorescence, uHTS. Endoribonuclease toxin MazF (Escherichia coli (strain K12)), P0AE70. FAM/BHQ RNA-DNA oligo cleavage fluorescence, 5 h. activation, % at 20 µM. 350,000 compounds, 0.32% hits; in the data active = activation above about 50%
Target sequence (P0AE70 whole entry, looked up): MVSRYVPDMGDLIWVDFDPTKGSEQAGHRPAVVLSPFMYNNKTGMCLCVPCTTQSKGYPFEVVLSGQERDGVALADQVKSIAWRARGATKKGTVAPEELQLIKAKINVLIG
A number is an active result. Rule as the data show it, unless noted: active = inhibition above about 30%; inconclusive = no clear call, values can overlap the other calls; inactive = below that.

Screening CC1CCN(c2nc3ccccc3nc2C(C#N)C(=O)OC2CCCCC2)CC1 (stereo not drawn) returned Bead autofluor inactive, BoNT-A LC inh2 inactive, BoNT F protease inactive, Anthrax LF prot inactive and MazF activator inactive.
C=CCn1c(-c2cccn(Cc3ccc(Cl)cc3)c2=O)n[nH]c1=S was read as Bead autofluor inactive, BoNT-A LC inh2 inactive, BoNT F protease inactive, Anthrax LF prot inactive and MazF activator inactive.
For CCCC(=O)NC1=C(C#N)C2(CCCC2)Cc2ccccc21 the results were Bead autofluor 17626, BoNT-A LC inh2 inconclusive, BoNT F protease inactive, Anthrax LF prot inactive and MazF activator inactive.
Screening CC(C)(C)OC(=O)NCCc1nnc(SCC(=O)Nc2cccc(Cl)c2)o1 returned Bead autofluor 22287, BoNT-A LC inh2 inactive, BoNT F protease inactive, Anthrax LF prot inactive and MazF activator inactive.
Screening O=C(OCCN=C1NS(=O)(=O)c2ccccc21)C1CC(=O)N(c2ccc3ccccc3c2)C1 (stereo not drawn) returned Bead autofluor 19051, BoNT-A LC inh2 inconclusive, BoNT F protease inactive, Anthrax LF prot inactive and MazF activator inactive.
Screening Cc1ccc(S(=O)(=O)CC(CN2CCOCC2)N2CCOCC2)cc1 (stereo not drawn) returned Bead autofluor inactive, BoNT-A LC inh2 inactive, BoNT F protease inactive, Anthrax LF prot inactive and MazF activator inactive.
For O=CN(Cc1ccco1)C1(C(=O)NC2CCCCC2)CCCCC1 the results were Bead autofluor 22071, BoNT-A LC inh2 inconclusive, BoNT F protease inactive, Anthrax LF prot inactive and MazF activator inactive.
Cc1c(C(=O)N2CCC2(C)C(=O)O)oc2ccccc12 (stereo not drawn) was read as Bead autofluor inactive, BoNT-A LC inh2 inactive, BoNT F protease inactive and Anthrax LF prot inactive.
For O=C1CC(c2ccccc2Cl)C2=C(COC2=O)N1 (stereo not drawn) the results were Bead autofluor 23482, BoNT-A LC inh2 inactive, BoNT F protease inactive, Anthrax LF prot inactive and MazF activator inactive.
Screening CCCNC(=O)C1(C)CCN(Cc2cc(C(F)(F)F)ccc2Cl)C1 (stereo not drawn) returned Bead autofluor inactive, BoNT-A LC inh2 inactive, BoNT F protease inactive and Anthrax LF prot inactive.
For COc1ccc(-c2cc3ccccc3oc2=O)cc1NC(=O)c1ccc([N+](=O)[O-])o1 the results were Bead autofluor 23372, BoNT-A LC inh2 inactive, BoNT F protease inactive, Anthrax LF prot inactive and MazF activator inactive.
For O=S1(=O)C[C@@H](O)[C@@H](Nc2ccccc2)C1 the results were MazF activator inactive.
For COc1ccc(CN2C(=O)C(CC(=O)NCc3ccco3)CC(C(=O)N3CCOCC3)=C2C)cc1 (stereo not drawn) the results were Bead autofluor inactive, BoNT-A LC inh2 inactive, BoNT F protease inactive, Anthrax LF prot inactive and MazF activator inactive.
For CC1CN(C(=O)c2cc3cc([N+](=O)[O-])ccc3s2)CC(C)O1 (stereo not drawn) the results were Bead autofluor inactive, BoNT-A LC inh2 inactive, BoNT F protease inactive, Anthrax LF prot inactive and MazF activator 160.9.
For COCCCNc1ccn2nc(-c3ccc(Cl)cc3)cc2n1 the results were Bead autofluor inactive, BoNT-A LC inh2 inactive, BoNT F protease inactive and Anthrax LF prot inactive.
`Cc1ccc(C)c(N(CC(=O)NC2CCCC2)S(=O)(=O)c2ccccc2)c1` gave Bead autofluor inactive, BoNT-A LC inh2 inactive, BoNT F protease inactive, Anthrax LF prot inactive and MazF activator inactive.
`Cc1cnc(CNC(=O)c2csc([C@@H]3C[C@H](O)[C@@H](CO)O3)n2)cn1` gave Bead autofluor inactive, BoNT-A LC inh2 inactive, BoNT F protease inactive and Anthrax LF prot inactive.
`O=C(O)c1ccccc1C(=O)c1ccc(F)c(F)c1` gave Bead autofluor inactive, BoNT-A LC inh2 inactive, BoNT F protease inactive, Anthrax LF prot inactive and MazF activator inactive.
`COc1ccc(N2CCN(C(=O)c3ccc(NS(=O)(=O)c4ccc(F)c(F)c4)cc3)CC2)cc1` gave Bead autofluor 17709, BoNT-A LC inh2 inactive, BoNT F protease inactive, Anthrax LF prot inactive and MazF activator inactive.
For Cc1cc2cc(C(c3nnnn3CC3CCCO3)N3CCCc4ccccc43)c(=O)[nH]c2cc1C (stereo not drawn) the results were Bead autofluor 24311, BoNT-A LC inh2 inactive, BoNT F protease inactive, Anthrax LF prot inactive and MazF activator inactive.
`O=c1[nH]c(-c2ccc(O)cc2)nc2scc(-c3cccs3)c12` gave Bead autofluor inactive, BoNT-A LC inh2 inactive, BoNT F protease inactive, Anthrax LF prot inactive and MazF activator inactive.
For COc1ccc(/C=C(/C(=O)Nc2ccccc2C(=O)NC(C)C)c2ccccc2)cc1 the results were Bead autofluor 17014, BoNT-A LC inh2 inactive, BoNT F protease inactive, Anthrax LF prot inactive and MazF activator inactive.
For COCCCn1c(=S)[nH]c2ccc(N3CCOCC3)cc2c1=O the results were Bead autofluor 18662, BoNT-A LC inh2 inactive, BoNT F protease inactive, Anthrax LF prot inactive and MazF activator inactive.
CCc1nnc(NC(=O)CSc2nc(-c3ccc(F)cc3)cc(-c3ccccc3)c2C#N)s1 was read as Bead autofluor inactive, BoNT-A LC inh2 inactive, BoNT F protease inactive, Anthrax LF prot inactive and MazF activator 63.
`Cc1cc(C)n2nc(CNS(=O)(=O)c3ccc(CC(C)C)cc3)nc2n1` gave Bead autofluor inactive, BoNT-A LC inh2 inactive, BoNT F protease inactive, Anthrax LF prot inactive and MazF activator inactive.
O=C(N/N=C/c1cccc(O)c1)c1ccc(NC(=O)C2CCCCC2)cc1 was read as Bead autofluor inactive, BoNT-A LC inh2 inactive, BoNT F protease inactive, Anthrax LF prot inactive and MazF activator inactive.
CCOC(=O)N1CCN(S(=O)(=O)c2ccc(C)cc2)C1c1ccc(OC)cc1 (stereo not drawn) was read as Bead autofluor inactive, BoNT-A LC inh2 inactive, BoNT F protease inactive, Anthrax LF prot inactive and MazF activator inactive.
Cc1ccc(S(=O)(=O)N2CCN(S(=O)(=O)c3ccc(C)cc3)C2c2ccccc2)cc1 was read as Bead autofluor inactive, BoNT-A LC inh2 inactive, BoNT F protease inactive, Anthrax LF prot inactive and MazF activator inactive.
For Cc1c(Cl)c(C(=O)NC2C3CC4CC(C3)CC2C4)nn1C (stereo not drawn) the results were Bead autofluor 21785, BoNT-A LC inh2 inconclusive, BoNT F protease inactive, Anthrax LF prot inactive and MazF activator inactive.
`O=C(CCC(=O)OC(C(=O)c1ccccc1)c1ccccc1)Nc1ccccc1` (stereo not drawn) gave Bead autofluor 21923, BoNT-A LC inh2 inactive, BoNT F protease inactive, Anthrax LF prot inactive and MazF activator inactive.
`CSc1ncccc1C(=O)Nc1ccc2c(c1)OCCO2` gave Bead autofluor inactive, BoNT-A LC inh2 inactive, BoNT F protease inactive, Anthrax LF prot inactive and MazF activator inactive.
